Potency data for three molecules are collected here from PubChem BioAssay (NCATS).

SMILES strings stand for the structures. Records with an inconclusive call do not appear. Entries that show only a call come without a potency. Calls of active or inactive are those of the source. Calls follow the shape of the dose curve; as a rule, active = well fitted cell-killing curve with a large enough effect; inconclusive = small, poorly fitted or top-dose-only effect, or effect the other way; inactive = flat fitted curve, though single readings scatter.

The test system of the test is Tov112D. Nature of the test: Primary qHTS to identify gynecologic anti-cancer compounds using libraries of approved drugs and bioactive compounds (AID 1345084). Also: nearly all actives have a fitted effect of over 55% in size. To be noted: Gynecologic cancer cell panel viability, ATPlite luminescence, 48 h; series mostly up to 57.5 µM. In a few lines:
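In this quantitative HTS, cell killing is estimated from loss of ATP-dependent luciferase light. Cells see five compound concentrations over a 48 h exposure.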
For orientation: In qHTS, concentration-response curves come from the screen itself.
As for `C/C(=C\CO)CC/C=C(\C)C(=O)O[C@@H]1O[C@H](CO)[C@@H](O)[C@H](O)[C@H]1O`, the Potency entry is “inactive”.

With `COC(=O)C1=COC(OC2OC(CO)C(O)C(O)C2O)C2C(C)C(OC(=O)/C=C/c3ccc(O)cc3)C(O)C12` (stereo not drawn), the Potency entry was “inactive”.

With `C[C@]12CC[C@@H]3c4ccc(O)cc4CC[C@H]3[C@@H]1C[C@@H](O[C@@H]1O[C@H](C(=O)O)[C@@H](O)[C@H](O)[C@H]1O)[C@@H]2O`, the Potency entry is “inactive”.
